# Key:
# Test in all cases: DAPPL (digital affinity profiling via proximity ligation, sequencing); 10 mM Tris-HCl pH 7.5, 50 mM NaCl, 1 mM DTT, 4% glycerol, room temperature, 30 min; GST-TFs on glutathione beads, 16-mer random dsDNA library, 0.1% formaldehyde crosslink after washing; high values mean tight binding
# FLI1 = target: T1, FLI1 (Homo sapiens, UniProt Q01543 1-452); conditions: protein: recombinant; tags: N-terminal GST; dsDNA, one strand shown
# T1 sequence: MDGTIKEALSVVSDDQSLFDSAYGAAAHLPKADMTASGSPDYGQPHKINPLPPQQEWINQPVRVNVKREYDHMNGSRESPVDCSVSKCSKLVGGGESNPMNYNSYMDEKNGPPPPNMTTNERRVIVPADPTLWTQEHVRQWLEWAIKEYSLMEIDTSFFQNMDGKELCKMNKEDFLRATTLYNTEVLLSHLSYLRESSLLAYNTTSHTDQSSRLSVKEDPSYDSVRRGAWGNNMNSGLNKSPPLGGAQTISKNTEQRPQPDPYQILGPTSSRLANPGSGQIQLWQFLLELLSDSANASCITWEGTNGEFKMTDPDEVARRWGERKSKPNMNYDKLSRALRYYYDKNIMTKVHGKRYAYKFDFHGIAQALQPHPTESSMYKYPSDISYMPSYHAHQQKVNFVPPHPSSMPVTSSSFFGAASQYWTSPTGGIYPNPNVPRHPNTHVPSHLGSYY
# Summary of the method: (§1)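 A tag-only sample was pooled with DNA-barcoded human transcription factors that had been expressed in yeast as GST fusions and captured on glutathione beads. The pools were incubated for 30 min at room temperature with 200 nmole of a random double-stranded 16-mer DNA library in Tris/NaCl/DTT/glycerol buffer, then washed, crosslinked with 0.1% formaldehyde, proximity-ligated (BsaI/T4 ligase, 1 h, 37 °C), PCR-amplified and sequenced on an Illumina NextSeq500. Binding signal is each hexamer's read frequency for a factor divided by its frequency for the tag-only sample.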
# ELK1 = target: T2, ELK1 (Homo sapiens, UniProt P19419 1-428); conditions: protein: recombinant; tags: N-terminal GST; dsDNA, one strand shown
# T2 sequence: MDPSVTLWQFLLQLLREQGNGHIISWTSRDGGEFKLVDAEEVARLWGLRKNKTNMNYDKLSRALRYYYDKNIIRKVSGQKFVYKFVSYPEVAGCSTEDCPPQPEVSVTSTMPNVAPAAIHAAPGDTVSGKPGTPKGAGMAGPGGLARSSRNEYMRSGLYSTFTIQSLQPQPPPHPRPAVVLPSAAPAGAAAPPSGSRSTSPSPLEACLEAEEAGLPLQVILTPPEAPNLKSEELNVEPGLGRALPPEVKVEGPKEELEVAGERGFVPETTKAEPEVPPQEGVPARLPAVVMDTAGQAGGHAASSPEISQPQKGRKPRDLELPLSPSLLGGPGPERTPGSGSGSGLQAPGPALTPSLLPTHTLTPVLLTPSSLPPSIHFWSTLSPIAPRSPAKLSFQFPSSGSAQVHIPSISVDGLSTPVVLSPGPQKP
# Summary of the method: as §1
# GABPA = target: T3, GABPA (Homo sapiens, UniProt Q06546 1-454); conditions: protein: recombinant; tags: N-terminal GST; dsDNA, one strand shown
# T3 sequence: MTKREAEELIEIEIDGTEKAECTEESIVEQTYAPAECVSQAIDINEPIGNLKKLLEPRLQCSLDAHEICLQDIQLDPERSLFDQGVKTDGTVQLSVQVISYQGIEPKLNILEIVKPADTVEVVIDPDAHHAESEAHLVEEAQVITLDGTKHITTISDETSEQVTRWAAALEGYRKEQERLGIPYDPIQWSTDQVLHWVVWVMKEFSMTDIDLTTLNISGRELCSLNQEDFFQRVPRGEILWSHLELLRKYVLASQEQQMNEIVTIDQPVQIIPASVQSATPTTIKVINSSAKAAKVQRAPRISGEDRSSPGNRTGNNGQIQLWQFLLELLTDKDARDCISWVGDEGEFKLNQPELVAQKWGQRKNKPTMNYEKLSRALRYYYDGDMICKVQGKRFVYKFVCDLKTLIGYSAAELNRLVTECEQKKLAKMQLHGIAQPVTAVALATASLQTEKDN
# Summary of the method: as §1
# ERG = target: T4, ERG (Homo sapiens, UniProt P11308 1-479); conditions: protein: recombinant; tags: N-terminal GST; dsDNA, one strand shown
# T4 sequence: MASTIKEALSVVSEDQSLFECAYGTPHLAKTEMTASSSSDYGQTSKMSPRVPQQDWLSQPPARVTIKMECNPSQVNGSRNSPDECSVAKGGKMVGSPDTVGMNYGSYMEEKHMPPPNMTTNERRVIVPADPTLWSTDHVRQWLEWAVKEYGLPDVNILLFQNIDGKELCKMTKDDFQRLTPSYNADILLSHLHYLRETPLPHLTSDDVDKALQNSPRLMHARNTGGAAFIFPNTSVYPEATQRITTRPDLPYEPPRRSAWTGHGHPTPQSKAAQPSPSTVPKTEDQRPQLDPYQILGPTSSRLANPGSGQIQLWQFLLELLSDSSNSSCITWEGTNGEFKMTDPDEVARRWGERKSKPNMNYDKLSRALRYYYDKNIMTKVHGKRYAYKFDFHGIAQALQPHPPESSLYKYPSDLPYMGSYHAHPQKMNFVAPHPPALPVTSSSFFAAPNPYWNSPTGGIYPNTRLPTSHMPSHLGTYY
# Summary of the method: as §1
# ELF1 = ELF1 (Homo sapiens, UniProt P32519 1-619); conditions: protein: recombinant; tags: N-terminal GST; dsDNA, one strand shown
# Sequence of ELF1 (P32519 whole entry): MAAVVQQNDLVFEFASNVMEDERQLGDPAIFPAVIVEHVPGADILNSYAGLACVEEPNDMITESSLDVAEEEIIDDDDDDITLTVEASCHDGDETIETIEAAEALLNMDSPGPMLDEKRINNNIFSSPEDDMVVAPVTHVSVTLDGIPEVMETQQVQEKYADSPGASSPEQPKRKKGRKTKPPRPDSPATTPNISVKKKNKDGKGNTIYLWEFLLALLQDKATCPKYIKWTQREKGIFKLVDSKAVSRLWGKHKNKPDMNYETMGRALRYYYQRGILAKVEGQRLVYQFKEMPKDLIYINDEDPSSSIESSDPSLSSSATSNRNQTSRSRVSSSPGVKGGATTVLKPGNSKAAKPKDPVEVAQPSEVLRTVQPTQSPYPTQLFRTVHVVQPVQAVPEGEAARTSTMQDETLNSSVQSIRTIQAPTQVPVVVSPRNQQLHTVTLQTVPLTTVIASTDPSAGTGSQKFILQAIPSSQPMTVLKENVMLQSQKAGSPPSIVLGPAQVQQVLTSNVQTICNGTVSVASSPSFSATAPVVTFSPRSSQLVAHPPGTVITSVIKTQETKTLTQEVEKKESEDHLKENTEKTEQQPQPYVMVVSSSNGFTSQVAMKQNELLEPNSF
# Summary of the method: as §1
# EHF = target: T5, EHF (Homo sapiens, UniProt Q9NZC4 1-300); conditions: protein: recombinant; tags: N-terminal GST; dsDNA, one strand shown
# T5 sequence: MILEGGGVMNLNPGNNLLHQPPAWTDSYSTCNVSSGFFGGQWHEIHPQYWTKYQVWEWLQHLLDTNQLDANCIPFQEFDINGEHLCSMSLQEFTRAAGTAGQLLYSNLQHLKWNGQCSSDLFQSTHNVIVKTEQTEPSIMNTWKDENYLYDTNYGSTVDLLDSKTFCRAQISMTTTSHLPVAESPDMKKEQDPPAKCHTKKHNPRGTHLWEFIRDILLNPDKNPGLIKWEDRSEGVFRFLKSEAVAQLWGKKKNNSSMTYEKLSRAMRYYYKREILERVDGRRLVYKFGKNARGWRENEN
# Summary of the method: as §1
# SPI1 = SPI1 (Homo sapiens, UniProt P17947 1-270); conditions: protein: recombinant; tags: N-terminal GST; dsDNA, one strand shown
# Summary of the method: as §1
# SPIB = SPIB (Homo sapiens, UniProt Q01892 1-262); conditions: protein: recombinant; tags: N-terminal GST; dsDNA, one strand shown
# Sequence of SPIB (Q01892 whole entry): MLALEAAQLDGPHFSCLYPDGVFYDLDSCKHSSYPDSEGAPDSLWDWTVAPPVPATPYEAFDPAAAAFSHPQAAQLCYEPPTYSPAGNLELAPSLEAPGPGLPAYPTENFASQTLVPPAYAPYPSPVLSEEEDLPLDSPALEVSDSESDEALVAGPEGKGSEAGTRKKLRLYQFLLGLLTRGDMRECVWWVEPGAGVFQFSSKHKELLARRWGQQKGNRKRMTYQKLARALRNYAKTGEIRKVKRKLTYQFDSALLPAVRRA
# Summary of the method: as §1
# ELK3 = target: T6, ELK3 (Homo sapiens, UniProt P41970 1-407); conditions: protein: recombinant; tags: N-terminal GST; dsDNA, one strand shown
# T6 sequence: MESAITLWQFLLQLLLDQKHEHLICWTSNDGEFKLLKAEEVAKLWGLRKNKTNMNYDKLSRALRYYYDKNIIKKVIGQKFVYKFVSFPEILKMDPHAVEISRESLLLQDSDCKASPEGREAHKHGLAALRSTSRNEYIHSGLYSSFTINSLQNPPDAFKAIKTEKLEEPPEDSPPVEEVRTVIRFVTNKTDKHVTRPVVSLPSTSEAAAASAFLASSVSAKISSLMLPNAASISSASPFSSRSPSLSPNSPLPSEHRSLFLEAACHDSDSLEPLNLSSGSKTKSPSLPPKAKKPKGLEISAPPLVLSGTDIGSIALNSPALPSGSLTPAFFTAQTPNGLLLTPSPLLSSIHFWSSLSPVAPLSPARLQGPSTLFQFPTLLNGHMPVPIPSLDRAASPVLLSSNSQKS
# Summary of the method: as §1
# FEV = target: T7, FEV (Homo sapiens, UniProt Q99581 1-238); conditions: protein: recombinant; tags: N-terminal GST; dsDNA, one strand shown
# T7 sequence: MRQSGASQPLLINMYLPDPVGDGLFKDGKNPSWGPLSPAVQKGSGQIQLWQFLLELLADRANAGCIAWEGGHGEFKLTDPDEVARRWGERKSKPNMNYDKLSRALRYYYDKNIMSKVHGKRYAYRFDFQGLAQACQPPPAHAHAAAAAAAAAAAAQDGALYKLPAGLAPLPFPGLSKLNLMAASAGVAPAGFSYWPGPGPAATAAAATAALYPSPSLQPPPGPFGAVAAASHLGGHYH
# Summary of the method: as §1
# ETV5 = ETV5 (Homo sapiens, UniProt P41161 1-510); conditions: protein: recombinant; tags: N-terminal GST; dsDNA, one strand shown
# Sequence of ETV5 (P41161 whole entry): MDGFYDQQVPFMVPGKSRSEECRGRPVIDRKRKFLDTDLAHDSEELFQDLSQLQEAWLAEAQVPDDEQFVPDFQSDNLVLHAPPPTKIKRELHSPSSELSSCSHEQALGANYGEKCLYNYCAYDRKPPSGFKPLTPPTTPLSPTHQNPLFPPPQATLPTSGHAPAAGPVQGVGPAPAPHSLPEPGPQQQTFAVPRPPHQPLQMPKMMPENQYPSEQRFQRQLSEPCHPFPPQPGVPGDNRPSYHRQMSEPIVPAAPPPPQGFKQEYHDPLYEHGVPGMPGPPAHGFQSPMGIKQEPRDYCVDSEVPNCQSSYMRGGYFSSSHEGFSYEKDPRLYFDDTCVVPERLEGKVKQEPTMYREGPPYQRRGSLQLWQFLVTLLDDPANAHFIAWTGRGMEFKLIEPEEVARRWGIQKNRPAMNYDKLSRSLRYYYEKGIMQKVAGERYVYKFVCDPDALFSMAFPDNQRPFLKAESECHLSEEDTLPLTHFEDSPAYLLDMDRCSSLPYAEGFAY
# Summary of the method: as §1
# HSF1 = HSF1 (Homo sapiens, UniProt Q00613 1-529); conditions: protein: recombinant; tags: N-terminal GST; chain copies: 3; dsDNA, one strand shown
# Sequence of HSF1 (Q00613 whole entry): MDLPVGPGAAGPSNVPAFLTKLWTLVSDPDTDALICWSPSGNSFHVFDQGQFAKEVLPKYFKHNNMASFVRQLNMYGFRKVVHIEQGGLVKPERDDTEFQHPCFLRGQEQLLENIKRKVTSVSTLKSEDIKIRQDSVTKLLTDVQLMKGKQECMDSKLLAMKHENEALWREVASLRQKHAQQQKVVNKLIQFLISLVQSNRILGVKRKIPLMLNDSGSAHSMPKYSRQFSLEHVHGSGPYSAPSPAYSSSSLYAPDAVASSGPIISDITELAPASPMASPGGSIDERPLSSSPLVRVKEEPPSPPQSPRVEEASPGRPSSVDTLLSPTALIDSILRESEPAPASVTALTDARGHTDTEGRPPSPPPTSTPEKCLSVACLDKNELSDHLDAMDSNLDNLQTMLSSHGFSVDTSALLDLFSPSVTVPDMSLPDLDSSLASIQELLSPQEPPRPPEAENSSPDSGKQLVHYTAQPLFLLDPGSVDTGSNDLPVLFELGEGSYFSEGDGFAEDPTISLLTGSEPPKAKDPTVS
# Summary of the method: as §1
# ELF4 = ELF4 (Homo sapiens, UniProt Q99607 1-663); conditions: protein: recombinant; tags: N-terminal GST; dsDNA, one strand shown
# Sequence of ELF4 (Q99607 whole entry): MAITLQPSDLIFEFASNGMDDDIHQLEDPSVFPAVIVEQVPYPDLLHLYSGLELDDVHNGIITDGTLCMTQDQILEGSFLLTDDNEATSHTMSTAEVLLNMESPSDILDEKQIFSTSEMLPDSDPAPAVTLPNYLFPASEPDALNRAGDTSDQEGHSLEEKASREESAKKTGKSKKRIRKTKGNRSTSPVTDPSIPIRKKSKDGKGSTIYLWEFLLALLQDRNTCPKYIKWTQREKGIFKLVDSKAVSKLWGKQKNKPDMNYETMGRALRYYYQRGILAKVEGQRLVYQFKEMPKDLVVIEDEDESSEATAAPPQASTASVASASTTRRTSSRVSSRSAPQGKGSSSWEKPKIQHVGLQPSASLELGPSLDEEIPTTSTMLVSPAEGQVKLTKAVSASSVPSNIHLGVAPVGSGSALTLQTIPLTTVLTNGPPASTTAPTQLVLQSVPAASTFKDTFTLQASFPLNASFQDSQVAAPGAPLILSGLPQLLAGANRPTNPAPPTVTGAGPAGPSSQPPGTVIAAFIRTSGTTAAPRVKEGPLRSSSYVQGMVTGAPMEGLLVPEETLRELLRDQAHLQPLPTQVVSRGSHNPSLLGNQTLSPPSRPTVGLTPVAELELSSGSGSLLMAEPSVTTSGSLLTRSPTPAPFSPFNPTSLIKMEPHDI
# Summary of the method: as §1
# ELK4 = target: T8, ELK4 (Homo sapiens, UniProt P28324-2 1-405); conditions: protein: recombinant; tags: N-terminal GST; dsDNA, one strand shown
# T8 sequence: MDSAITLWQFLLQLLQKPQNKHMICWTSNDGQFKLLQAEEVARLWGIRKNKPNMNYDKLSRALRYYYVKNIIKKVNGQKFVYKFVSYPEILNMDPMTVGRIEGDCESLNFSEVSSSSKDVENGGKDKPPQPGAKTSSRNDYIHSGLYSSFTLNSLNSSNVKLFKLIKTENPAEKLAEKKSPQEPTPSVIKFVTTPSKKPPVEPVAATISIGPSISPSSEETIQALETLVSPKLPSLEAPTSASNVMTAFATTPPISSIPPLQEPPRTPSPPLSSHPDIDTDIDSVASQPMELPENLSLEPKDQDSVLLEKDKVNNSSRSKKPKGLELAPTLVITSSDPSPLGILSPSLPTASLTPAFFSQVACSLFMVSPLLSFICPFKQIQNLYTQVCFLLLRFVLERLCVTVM
# Summary of the method: as §1
# ETV2 = target: T9, ETV2 (Homo sapiens, UniProt O00321 1-342); conditions: protein: recombinant; tags: N-terminal GST; dsDNA, one strand shown
# T9 sequence: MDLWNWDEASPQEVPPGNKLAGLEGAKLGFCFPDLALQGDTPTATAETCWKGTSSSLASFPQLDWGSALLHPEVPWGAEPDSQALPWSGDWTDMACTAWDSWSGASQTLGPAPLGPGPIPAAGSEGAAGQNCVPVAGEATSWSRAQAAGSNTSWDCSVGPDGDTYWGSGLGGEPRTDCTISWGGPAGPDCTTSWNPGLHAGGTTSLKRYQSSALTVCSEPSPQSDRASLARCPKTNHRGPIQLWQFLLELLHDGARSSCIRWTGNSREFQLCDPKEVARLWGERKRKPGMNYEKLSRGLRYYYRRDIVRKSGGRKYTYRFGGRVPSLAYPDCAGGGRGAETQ
# Summary of the method: as §1
# ELF3 = target: T10, ELF3 (Homo sapiens, UniProt P78545 1-371); conditions: protein: recombinant; tags: N-terminal GST; dsDNA, one strand shown
# T10 sequence: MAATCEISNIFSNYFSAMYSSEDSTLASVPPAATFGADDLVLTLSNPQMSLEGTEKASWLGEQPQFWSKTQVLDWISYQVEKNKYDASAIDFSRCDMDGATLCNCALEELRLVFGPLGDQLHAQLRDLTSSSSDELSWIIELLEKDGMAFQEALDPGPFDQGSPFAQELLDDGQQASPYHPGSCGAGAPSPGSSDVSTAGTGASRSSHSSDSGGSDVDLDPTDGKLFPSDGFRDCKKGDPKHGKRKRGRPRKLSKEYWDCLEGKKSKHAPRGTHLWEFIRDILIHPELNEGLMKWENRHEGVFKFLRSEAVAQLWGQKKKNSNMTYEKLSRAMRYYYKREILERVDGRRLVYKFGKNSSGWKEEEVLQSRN
# Summary of the method: as §1
# CRX = CRX (Homo sapiens, UniProt O43186 1-299); conditions: protein: recombinant; tags: N-terminal GST; dsDNA, one strand shown
# Sequence of CRX (O43186 whole entry): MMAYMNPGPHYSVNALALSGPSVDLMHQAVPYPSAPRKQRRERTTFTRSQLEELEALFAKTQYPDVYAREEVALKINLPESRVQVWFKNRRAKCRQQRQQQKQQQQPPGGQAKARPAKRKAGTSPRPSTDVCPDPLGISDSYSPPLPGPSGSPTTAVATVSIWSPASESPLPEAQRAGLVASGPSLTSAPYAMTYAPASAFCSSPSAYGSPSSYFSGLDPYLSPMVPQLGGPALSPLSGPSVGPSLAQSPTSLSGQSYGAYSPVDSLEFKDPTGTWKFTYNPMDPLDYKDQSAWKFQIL
# Summary of the method: as §1
# ETV1 = ETV1 (Homo sapiens, UniProt P50549 1-477); conditions: protein: recombinant; tags: N-terminal GST; dsDNA, one strand shown
# Sequence of ETV1 (P50549 whole entry): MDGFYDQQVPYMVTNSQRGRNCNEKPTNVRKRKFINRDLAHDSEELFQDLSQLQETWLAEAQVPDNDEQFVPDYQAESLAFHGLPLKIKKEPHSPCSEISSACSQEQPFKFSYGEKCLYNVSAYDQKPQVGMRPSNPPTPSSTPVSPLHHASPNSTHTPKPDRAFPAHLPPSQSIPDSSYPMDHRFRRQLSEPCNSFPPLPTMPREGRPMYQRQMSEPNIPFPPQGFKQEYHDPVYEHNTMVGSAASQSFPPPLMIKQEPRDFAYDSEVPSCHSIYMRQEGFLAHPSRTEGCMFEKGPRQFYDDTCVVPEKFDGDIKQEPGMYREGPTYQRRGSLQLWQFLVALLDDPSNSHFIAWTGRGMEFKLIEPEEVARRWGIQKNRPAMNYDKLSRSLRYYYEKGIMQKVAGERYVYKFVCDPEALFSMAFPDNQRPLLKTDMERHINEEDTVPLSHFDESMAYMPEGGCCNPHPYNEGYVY
# Summary of the method: as §1
sequence,measurement,setting,value
TAGTGT,binding signal,FLI1,"1.17 fold enrichment (6-mer frequency, TF over GST control)"
same,binding signal,ELK1,"1.16 fold enrichment (6-mer frequency, TF over GST control)"
same,binding signal,GABPA,"1.14 fold enrichment (6-mer frequency, TF over GST control)"
same,binding signal,ERG,"1.02 fold enrichment (6-mer frequency, TF over GST control)"
same,binding signal,ELF1,"1.14 fold enrichment (6-mer frequency, TF over GST control)"
same,binding signal,EHF,"1.11 fold enrichment (6-mer frequency, TF over GST control)"
same,binding signal,SPI1,"1.12 fold enrichment (6-mer frequency, TF over GST control)"
same,binding signal,SPIB,"1.14 fold enrichment (6-mer frequency, TF over GST control)"
same,binding signal,ELK3,"1.08 fold enrichment (6-mer frequency, TF over GST control)"
same,binding signal,FEV,"1.02 fold enrichment (6-mer frequency, TF over GST control)"
same,binding signal,ETV5,"1.12 fold enrichment (6-mer frequency, TF over GST control)"
same,binding signal,HSF1,"1.15 fold enrichment (6-mer frequency, TF over GST control)"
same,binding signal,ELF4,"1.11 fold enrichment (6-mer frequency, TF over GST control)"
same,binding signal,ELK4,"1.4 fold enrichment (6-mer frequency, TF over GST control)"
same,binding signal,ETV2,"1.06 fold enrichment (6-mer frequency, TF over GST control)"
same,binding signal,ELF3,"1.21 fold enrichment (6-mer frequency, TF over GST control)"
same,binding signal,CRX,"1.29 fold enrichment (6-mer frequency, TF over GST control)"
same,binding signal,ETV1,"1.21 fold enrichment (6-mer frequency, TF over GST control)"
